# The whole screen tested about 360,000 compounds, of which about 10,000 (2.8%) were called active. Not shown: some 4% with an inconclusive outcome. The entries come from a sample that favours actives as a whole. A number with no mark means an inactive call. The call rests on the fitted dose curve; in most records, active means well fitted inhibition curve with a large enough effect; inconclusive means small, poorly fitted or top-dose-only effect; inactive means flat fitted curve, though single readings scatter.
# Molecular target: Serine/threonine-protein kinase PLK1 (Homo sapiens) (UniProt P53350)
# Experiment: qHTS for Inhibitors of PLK1-PDB (polo-like kinase 1 - polo-box domain): Primary Screen; further: nearly all actives have a fitted effect of over 65% in size; on max response, negative = inhibition: series mostly up to about 57 µM
# Details: Plk1 PBD binding of FITC phosphopeptide, fluorescence polarization
# Text: The polo-like kinase 1 (Plk1) is a member of a conserved subfamily of serine / threonine protein kinases that plays a pivotal roles in cell proliferation. It has a C-terminal non-catalytic region called the polo-box domain (PBD) that plays a crucial role in the subcellular localization of the Plk1. […] Furthermore, depletion of the overexpressed Plk1 by RNAi efficiently induces apoptotic cell death in cancer and reduces tumor growth in mouse xenograft models. Thus, targeting Plk1 is an appealing strategy for anti-cancer therapy. Therefore, this project aimed to screen the Molecular Libraries Small Molecule Repository (MLSMR) using a novel approach to find inhibitors that target the Plk1 PBD instead of the conventional N-terminal catalytic domain. This project employed a fluorescence polarization (FP) assay using a FITC-conjugated phospho-9-mer (p-9-mer) peptide and purified human Plk1 PBD protein. The identified small molecule inhibitors of Plk1 PBD can then further be developed into useful tools for biomedical and clinical research that complements or replaces current relevant disease therapy. NIH Chemical Genomics Center [NCGC] NIH Molecular Libraries Probe Centers Network [MLPCN] MLPCN Grant: MH100728 Assay Submitter (PI): Kyung Lee, NCI
# Four microliter of 25 nM FITC-p-9-mer + 60 nM Plk1 PBD in buffer solution (final concentrations 25 nM and 60 nM respectively) or 4 uL of 25 nM FITC-p-9-mer (final concentration 25 nM) in buffer will be dispensed into a 1,536 Greiner medium-binding black solid plate. Small molecules at final concentrations of 18 nM to 57 uM and positive control phospho-9-mer (sequence: Ac-PPLHSpTAI-NH2) at final concentrations 26 nM to 57 uM and phospho-13-mer (sequence: Ac-[…]pTAI-NH2) at final concentrations of 1 nM to 2.3 uM will be pin-transferred (23 nL) to the plate via a Kalypsys pin-tool robotics equipped with a 1,536-pin array. The reaction plate will be centrifuged for 1 min at 1000 rpm and incubated at room temperature for 10 min. The FITC fluorescence signals will be read using the PerkinElmer ViewLux plate reader at 480 / 20 nm excitation and 540 / 20 nm S and P polarization emission wavelengths. Reagent bottles will be kept submerged into 4 °C recirculating chiller bath and all liquid lines will be covered with aluminum foil to minimize degradation. Library plates will be screened starting from the lowest to the highest concentrations to minimize compound carryover. Vehicle only plates, with DMSO being pin-transferred instead of compound solutions, will be included regularly throughout the screen to record any systematic shifts in assay signal.
# On the % scale 0 is the no-effect control and ±100 the full control effect; potency means the concentration at half of the fitted maximal effect.
# Chain of Serine/threonine-protein kinase PLK1 (Homo sapiens) (P53350 whole entry, looked up, the tested form may be a part): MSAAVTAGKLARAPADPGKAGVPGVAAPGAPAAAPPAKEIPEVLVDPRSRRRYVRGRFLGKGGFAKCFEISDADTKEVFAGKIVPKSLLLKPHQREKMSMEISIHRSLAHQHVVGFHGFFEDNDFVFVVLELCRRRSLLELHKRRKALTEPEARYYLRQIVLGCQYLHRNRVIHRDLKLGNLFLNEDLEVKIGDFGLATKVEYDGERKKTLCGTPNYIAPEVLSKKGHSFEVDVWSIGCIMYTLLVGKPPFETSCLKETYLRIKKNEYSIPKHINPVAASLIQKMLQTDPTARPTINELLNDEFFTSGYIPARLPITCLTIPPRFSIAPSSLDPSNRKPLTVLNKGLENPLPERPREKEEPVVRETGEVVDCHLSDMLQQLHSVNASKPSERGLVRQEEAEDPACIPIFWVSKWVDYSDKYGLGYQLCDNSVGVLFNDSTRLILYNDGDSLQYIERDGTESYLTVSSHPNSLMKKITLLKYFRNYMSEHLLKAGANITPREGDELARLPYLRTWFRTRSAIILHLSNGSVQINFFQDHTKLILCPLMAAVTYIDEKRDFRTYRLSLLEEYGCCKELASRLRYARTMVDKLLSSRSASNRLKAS
Compound,"max response, negative = inhibition [%]",Potency
Cc1cccc(NC(=O)C(C)SCc2ccccc2)c1 (stereo not drawn),-10.4,–
Nc1ccc(C(=O)Nc2ccccc2N)cc1,-11.6,–
CC(C)C[C@H]1CN([C@@H](Cc2ccccc2)CN2CCC[C@@H]2CN2C(=O)C(=O)NC[C@@H]2Cc2ccc(O)cc2)C(=O)C(=O)N1CCc1ccccc1,0.344,–
S=c1[nH]nc(-c2cccs2)n1/N=C/c1cn(-c2ccccc2)nc1-c1ccc(Cl)cc1,-14.4,–
COc1ccc(-n2ncc3c(SCC(=O)NNC(C)=O)ncnc32)cc1,4.95,–
COc1ccccc1NC(=O)C(CC(=O)O)Cc1cc(C)cc(C)c1 (stereo not drawn),-4.75,–
Cc1ccc(-c2nc3ccc(Cl)cn3c2Cc2ccccc2)cc1,-1.46,–
CN[C@H]1C[C@H]2c3cc(Oc4ccccc4C)ccc3CCN2C(=O)[C@H]1[C@H](C)O,0.731,–
COc1cccc(-n2nc(C(=O)N3CCN(Cc4ccccc4)CC3)c3ccccc3c2=O)c1,–,29.9 µM (active)
O=C(Nc1ccccc1-c1ccccc1)c1cccs1,–,4.23 µM (active)
Cc1cc(C(=O)OCC(=O)Nc2nccs2)c2ccccc2n1,–,3.36 µM (active)
COc1ccc(CCNC(=O)COC(=O)c2cc(=O)c3ccccc3o2)cc1,-2.93,–
COc1ccccc1Cc1c(-c2ccc(Cl)cc2)nc2c3ccccc3ccn12,-5.7,–
COc1ccc(-c2cc(C(=O)N/N=C/c3cccnc3)c3ccccc3n2)c(OC)c1,1.56,–
CCCc1cc(=O)oc2c(C)c(OCC(=O)Nc3ccccn3)ccc12,7.66,–
COc1ccc2c(c1)CCCO[C@]21O[C@H](CCO)C[C@H](O)[C@H]1O,-7.9,–
Cc1cc(C)c(S(=O)(=O)N2CCOCC2)cc1C,–,10.6 µM (active)
COc1ccc([C@H]2CC(=O)C=C(c3ccc(C)cc3)C2)cc1,-18.7,–
CC1CCN(C(=O)CSc2nnc(-c3ccco3)n2N)CC1,-0.744,–
CCO/C=C1\C(=O)N(c2ccc(OCC)cc2)C(=O)c2ccccc21,–,13.4 µM (active)

Compound,"max response, negative = inhibition [%]",Potency
O=C(c1cccc(F)c1)N1CCN(c2ccc([N+](=O)[O-])c(N3CCCCC3)c2)CC1,-8.34,–
COc1ccc(NC(=O)CSc2ncnc3[nH]ncc23)cc1,–,3.77 µM (active)
Nc1[nH]c(=S)nc2nc(-c3ccccc3)c(-c3ccccc3)nc12,–,21.2 µM (active)
CCCCn1c(SCC(=O)NCCc2ccc(OC)c(OC)c2)nc2c1c(=O)n(C)c(=O)n2C,-1.04,–
COc1ccc(-c2coc3c(C(=O)NC(C)C)cccc23)c(C)c1,-1.63,–
COc1ccccc1-n1cn[nH]c1=S,-29.4,–
CCc1n[nH]c(=S)n1/N=C/c1c[nH]c2ccc(Br)cc12,–,33.6 µM (active)
Nc1ncnc2c1ncn2[C@@H]1O[C@H](C(=O)NCC(F)(F)F)[C@@H](O)[C@H]1O,-5.72,–
Cc1ccc(F)c(S(=O)(=O)NC(=O)C2(C)CCN2C(=O)c2ccco2)c1 (stereo not drawn),-2.63,–
Cc1cc(NC(=O)CSC2=NS(=O)(=O)c3cc(Cl)ccc3N2)no1,-2.92,–
COC(=O)c1ccc2nc(-c3ccc(OC)c(OC)c3)c(Cc3ccccc3)n2c1,-13.8,–
CC(=O)c1sc(N/N=C/c2ccc(C(C)C)cc2)nc1C,11.6,–
Cc1cc(NC(=O)CSc2nc(C(C)C)nc3sc4c(c23)CCC(C)C4)no1 (stereo not drawn),-3.46,–
CCCn1c(=O)c(C(=O)Nc2cc(C)ccn2)c(O)c2ccccc21,-9.12,–
CC(=O)Nc1cc(-c2ccc(N3CCN(C)CC3)cc2)cn2c(-c3ccc(F)cc3)cnc12,1.71,–
CC(C(=O)NC1CCCC1)N(c1ccc(Oc2ccccc2)cc1)S(C)(=O)=O (stereo not drawn),-1.83,–
CCc1nnc(NS(=O)(=O)c2ccc(NC(=O)c3cccc(OC(F)(F)C(F)F)c3)cc2)s1,-23.6,–
O=C(CSc1nc2cccc(F)c2c(=O)n1-c1ccccc1)Nc1ccc2c(c1)CCC2,-2.85,–
Cc1ccc(/C=C2\CCn3c2nc2cc(C(=O)O)ccc2c3=O)c(C)c1,-12.7,–
CC(Sc1nnnn1C1CCCCC1)C(=O)O (stereo not drawn),–,4.23 µM (active)

Compound,"max response, negative = inhibition [%]",Potency
COc1ccc(C(O)c2nc(-c3ccc(OC)nc3)cs2)cc1 (stereo not drawn),6.19,–
CC(=O)Oc1ccc(Cn2c(C)c(C(=O)NCc3ccc(C#N)cc3)sc2=O)cc1,-2.92,–
CC(C)c1ccc(-c2nn[nH]n2)cc1,-8.56,–
CNC(=S)Nc1ccc([N+](=O)[O-])cc1,-17.5,–
CCOC(=O)c1cccc(NC(=O)CN(c2ccc(C)cc2)S(=O)(=O)c2c(C)noc2C)c1,-3.68,–
CC(C)Cn1cc(-c2cncc3nccn23)cn1,-13.4,–
COc1ccc(CN2C[C@H]3CON(C)[C@H]3C[C@H]2c2ccc(-c3cccc(F)c3)cc2)cc1,5.3,–
CC(C)(O)C#Cc1ccc(CNC[C@H]2O[C@@H](n3cnc4c(=O)[nH]c(N)nc43)[C@H](O)[C@@H]2O)s1,0.0305,–
CC1(Cc2ccccc2C#N)C(=O)Nc2ccc(-c3ccc4[nH]ccc4c3)cc21 (stereo not drawn),2.71,–
CC(C)CCNC(=O)c1[nH]c(C(F)(F)F)nc1-c1ccccc1,-2.14,–
c1cc(-c2nn[nH]n2)ccc1CN1CCCCC1,-9.14,–
CCCc1ccc(-c2c(C)sc(NC(=O)c3ccnn3C)c2C#N)cc1,–,10.6 µM (active)
O=C(NCc1ccccc1Cl)c1csc([C@@H]2O[C@H](CO)[C@@H](O)[C@H]2O)n1,-2.33,–
Cc1cc(C)c(C=NNc2nc3c([nH]2)c(=O)n(C)c(=O)n3C)c(C)c1,-11.3,–
CCCCN1C(=O)CCC(C(=O)O)C1c1ccc(OC)cc1 (stereo not drawn),–,26.7 µM (active)
CC(C)C[C@@H]1COc2cc(N3CCC[C@@H]3CO)ccc2S(=O)(=O)N1,2.66,–
O=C(Nc1ccc(N2CCOCC2)cc1)c1cccc(S(=O)(=O)N2CCOCC2)c1,-5.11,–
CSc1sc(C(=O)NC(=O)NCc2cccnc2)c(C)c1-c1ccon1,-0.192,–

# — PubChem BioAssay AID720504 (National Center for Advancing Translational Sciences (NCATS), 2013)
